This is part of a sample that, as a whole, favours compounds with a hit. Of some 83,000 tested, about 20% had one in any assay.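 Plates (96-well) were seeded with cells, treated with compound at one concentration, and incubated for 48 hours before percent growth was determined.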 Activity calls are given as the source filed them. Rule for the calls: active = growth percent below 10; inactive = the rest.
Legend:
Test in all cases: NCI-60 one-dose screen, 48 h (100 = growth as untreated, 0 = no growth, -100 = all killed)
Conditions in all cases: 10 µM unless noted
[1] = system: HCT-15 colon
[2] = system: HT29 colon
[3] = system: SNB-75 CNS
[4] = system: SNB-19 CNS
[5] = system: U251 CNS
[6] = system: PC-3 prostate
[7] = system: SK-MEL-5 melanoma
[8] = system: UACC-62 melanoma
[9] = system: LOX IMVI melanoma
[10] = system: SK-MEL-28 melanoma

Measured: growth

CNC(=O)c1cc(Oc2cccc3nc(Nc4ccc(Cl)c(F)c4)ccc23)ccn1
inactive: [1] 59.3% | [2] 82.5% | [4] 30.3% | [5] 53.3% | [6] 66.1% | [7] 44.8% | [8] 52.3% | [9] 59.6% | [10] 48.8%
active: [3] -11.7%

CC/C(=C(/c1ccc(Cl)cc1)c1ccc(OCCN2CCCCC2)cc1)c1ccc(Cl)cc1
inactive: [1] 57.1% | [2] 23% | [3] 85.7% | [4] 85.7% | [5] 62.3% | [6] 63.7% | [7] 86.9% | [8] 97% | [9] 82.2% | [10] 98.5%

CNC(=O)CN1CCC(Oc2cc3c(Nc4cccc(Cl)c4F)ncnc3cc2OC)CC1
inactive: [1] 66.8% | [2] 36.8% | [3] 20.9% | [4] 70.3% | [5] 80.4% | [6] 65.7% | [7] 77.2% | [8] 86.8% | [9] 37.7% | [10] 91.7%

CCCCCCCCCCCC[n+]1ccccc1
inactive: [1] 39.4% | [10] 21.4%
active: [2] 1.53% | [3] 0.831% | [4] 8.57% | [5] -0.664% | [6] -38.2% | [7] -95.3% | [8] -41.9% | [9] -40.9%

Cc1ccc(-n2nc(C(C)(C)C)cc2NC(=O)NCc2cc(F)ccc2Oc2ccc3c(cnn3CCO)c2)cc1
active: [2] 5.67% | [7] -19.5% | [8] 7.75% | [9] 5.06% | [10] 0.876%
inactive: [1] 17.5% | [3] 32.7% | [4] 48.1% | [5] 31.3% | [6] 33.5%

O=C(c1ccccc1)C(c1ccccc1)N1CCOCC1 (stereo not given)
inactive: [1] 104% | [2] 99.1% | [3] 100% | [4] 100% | [5] 95.1% | [6] 92.7% | [7] 102% | [8] 105% | [9] 98.2% | [10] 105%

CC(=O)c1cnc2ccc(-c3cc(Cl)c(O)c(Cl)c3)nc2c1NC1CCC(CN(C)C)CC1 (stereo not given)
active: [1] 0.375% [2.5 µM] | [2] 0.58% [2.5 µM] | [3] -96.9% [2.5 µM] | [4] 5.41% [2.5 µM] | [5] -26.6% [2.5 µM] | [6] -12% [2.5 µM] | [7] -86.5% [2.5 µM] | [8] -70.9% [2.5 µM] | [9] -61.2% [2.5 µM] | [10] -39.8% [2.5 µM]

CC(=Nc1ccccc1)C1=C(O)C(Cc2ccccc2)NC1=O (stereo not given)
inactive: [3] 19.1% | [4] 16.4% | [5] 15.5% | [8] 24.6% | [9] 18.5% | [10] 37.8%
active: [1] 5.57% | [2] -0.116% | [6] 5.74% | [7] -43.3%

Nc1nc(Nc2ccccc2)c(C=Nc2ccccc2)c(=O)[nH]1
inactive: [1] 96.9% | [2] 101% | [3] 80.3% | [4] 89.1% | [5] 89.1% | [6] 87.5% | [7] 98.4% | [8] 84.3% | [9] 87.1% | [10] 109%

Cc1cc(C)n(CC(=O)Nc2ccc(-c3nc4ccccc4s3)cc2)n1
inactive: [1] 105% | [2] 108% | [3] 101% | [4] 99.8% | [5] 89.7% | [6] 86.8% | [7] 96.4% | [8] 95.3% | [9] 97.7% | [10] 109%

Cc1ccc(Nc2nccc(N(C)c3ccc4c(C)n(C)nc4c3)n2)cc1S(N)(=O)=O
inactive: [1] 14.3% | [4] 30.9% | [5] 18.8% | [6] 45.2%
active: [2] 3.61% | [3] -25.9% | [7] -34% | [8] -18.3% | [9] -30.1% | [10] 8.83%

O=C(c1ccc(/C=C/c2n[nH]c3ccccc23)cc1)N1CCNCC1
inactive: [1] 40.3% | [2] 13.5% | [4] 68.7% | [5] 58.9% | [6] 38.3% | [7] 53.1% | [8] 48.7% | [10] 46.2%
active: [3] 0.841% | [9] 5.66%

O=c1sn(-c2cccc3ccccc23)c(=O)n1Cc1ccccc1
inactive: [1] 104% | [2] 100% | [3] 105% | [4] 101% | [5] 97.1% | [6] 89.9% | [7] 104% | [8] 92.6% | [9] 99.9% | [10] 114%

Cc1ccc(C(=O)Nc2ccc(CN3CCN(C)CC3)c(C(F)(F)F)c2)cc1C#Cc1cnc2cccnn12
active: [1] -83.1% | [2] -69.8% | [3] -99.1% | [4] -98.3% | [5] -98.5% | [6] -64.1% | [7] -98.8% | [8] -89.1% | [9] -94% | [10] -97%

COC(=O)[C@]12CC[C@@H](C)[C@H](C)[C@@H]1C1=CC[C@@H]3[C@@]4(C)C[C@@H](OC(=O)/C=C/c5ccccc5)[C@H](O)[C@@](C)(CO)[C@@H]4[C@H](O)C[C@@]3(C)[C@]1(C)CC2
inactive: [3] 44.1% | [4] 14.3% | [6] 11.3% | [7] 18.3% | [8] 21.4%
active: [1] -20.9% | [2] -49.3% | [5] -28.5% | [9] -96.4% | [10] 4.73%

O=C(O)C1(Cc2cccc(Nc3nccs3)n2)CCC(Oc2cccc(Cl)c2F)CC1 (stereo not given)
inactive: [1] 70.7% | [2] 62.8% | [3] 95.5% | [4] 75.4% | [5] 60.8% | [6] 71.3% | [7] 70.3% | [8] 61.8% | [9] 74.6% | [10] 88.4%

CCc1cc2c(c3ccc(C(=O)CBr)cc13)CCCC2
inactive: [1] 101% | [2] 91.7% | [3] 91.5% | [4] 108% | [5] 95.1% | [6] 96% | [7] 106% | [8] 91.8% | [9] 93.3% | [10] 108%

Cc1nn(-c2nc3ccccc3[nH]2)c2c1C(c1ccc(O)cc1)CC(=O)N2 (stereo not given)
inactive: [1] 70.6% | [2] 83.9% | [3] 27.8% | [4] 84.1% | [5] 76.4% | [6] 77.7% | [7] 85.3% | [8] 84.9% | [9] 85.2% | [10] 80.4%

O=C(NO)c1ccc(Cn2c(=O)n(CCc3ccccc3)c(=O)c3ccccc32)cc1
active: [8] 3.79%
inactive: [1] 28.6% | [2] 42.3% | [3] 54.3% | [4] 45.2% | [5] 23.8% | [6] 20.3% | [7] 34.8% | [9] 12.9% | [10] 13.4%

C#Cc1cccc(Nc2ncnc3cc4c(cc23)OCCOCCOCCO4)c1
inactive: [1] 68.8% | [2] 57% | [3] 57.7% | [4] 60.9% | [5] 57% | [6] 57.3% | [7] 58.1% | [8] 32.9% | [9] 51% | [10] 57.6%

O=C(O)c1ccc2c(c1)nc(Nc1cccc(Cl)c1)c1ccncc12
inactive: [2] 19.2% | [4] 13.5% | [6] 10.1%
active: [1] 5.48% | [3] -25.6% | [5] -24.6% | [7] -64.9% | [8] -50.4% | [9] 7.77% | [10] 3.16%

COc1ccc(-c2nocc2-c2cc(OC)c(OC)c(OC)c2)cc1
inactive: [3] 32.8% | [4] 34.9% | [5] 19.1% | [6] 29% | [8] 13% | [9] 43.5% | [10] 49.8%
active: [1] 9.74% | [2] 0.361% | [7] 7.25%

COC(=O)[C@H](Cc1ccc(O)cc1)NC(=O)[C@@H](OC)[C@@H]1Cc2cc3cc(OC4CC(OC5CC(O)C(O)C(C)O5)C(O)C(C)O4)c(C)c(O)c3c(O)c2C(=O)[C@H]1OC1CC(OC2CC(OC3CC(C)(O)C(O)C(C)O3)C(O)C(C)O2)C(O)C(C)O1 (stereo not given in full)
active: [2] 3.68% | [3] -52.5% | [4] 8.72% | [5] 7.18% | [7] -53.3% | [8] -53.1% | [9] -31.2% | [10] -26.6%
inactive: [1] 47.5% | [6] 13.4%

CCc1nc2cc(F)c(/C=C/C(=O)NO)cc2c(=O)n1CCc1ccccc1
active: [5] 7.95% | [7] 4.25% | [8] -21.7% | [9] -33.9%
inactive: [1] 24.4% | [2] 13.2% | [3] 34.8% | [4] 30.2% | [6] 22.6% | [10] 19.4%

CNC(=O)c1cc(COc2nnc(Nc3ccc(Cl)cc3)c3ccoc23)ccn1
inactive: [1] 70.1% | [2] 71% | [4] 19.6% | [5] 15.1% | [6] 34.5% | [8] 47.8% | [9] 15.5% | [10] 52.5%
active: [3] -39.3% | [7] -0.858%

C=C1C(=O)O[C@H]2[C@H]1CC/C(Cn1cc(-c3cc(C)c(C)cc3C)nn1)=C\CC[C@@]1(C)O[C@@H]21
active: [1] -82.6% | [2] -67.9% | [6] -69.7% | [7] 7.44% | [8] -82% | [9] -95% | [10] -76.3%
inactive: [3] 29% | [4] 41.8% | [5] 12.8%
